Screening results from PubChem.
Compounds with a hit are over-represented: about 3.6% of the library has one in this group of screens.
Pf apPOL block – Pf-apPOL DNA polymerase inhibition | hit rate 0.25% among 210,000 | inhibition, % at 10 µM | Recombinant Pf-apPOL, molecular beacon fluorescence, 1.5 h
mHTT-CaM PPI inh – mHTT-calmodulin interaction abrogation | P42858 | AlphaScreen His-mHTT/GST-CaM binding, luminescence | inhibition, % at 15 µM | hit rate 3.6% among 190,000;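 further: 0% = both proteins with DMSO and 100% = one protein alone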
Target sequence (P42858 whole entry, looked up, stated change not applied): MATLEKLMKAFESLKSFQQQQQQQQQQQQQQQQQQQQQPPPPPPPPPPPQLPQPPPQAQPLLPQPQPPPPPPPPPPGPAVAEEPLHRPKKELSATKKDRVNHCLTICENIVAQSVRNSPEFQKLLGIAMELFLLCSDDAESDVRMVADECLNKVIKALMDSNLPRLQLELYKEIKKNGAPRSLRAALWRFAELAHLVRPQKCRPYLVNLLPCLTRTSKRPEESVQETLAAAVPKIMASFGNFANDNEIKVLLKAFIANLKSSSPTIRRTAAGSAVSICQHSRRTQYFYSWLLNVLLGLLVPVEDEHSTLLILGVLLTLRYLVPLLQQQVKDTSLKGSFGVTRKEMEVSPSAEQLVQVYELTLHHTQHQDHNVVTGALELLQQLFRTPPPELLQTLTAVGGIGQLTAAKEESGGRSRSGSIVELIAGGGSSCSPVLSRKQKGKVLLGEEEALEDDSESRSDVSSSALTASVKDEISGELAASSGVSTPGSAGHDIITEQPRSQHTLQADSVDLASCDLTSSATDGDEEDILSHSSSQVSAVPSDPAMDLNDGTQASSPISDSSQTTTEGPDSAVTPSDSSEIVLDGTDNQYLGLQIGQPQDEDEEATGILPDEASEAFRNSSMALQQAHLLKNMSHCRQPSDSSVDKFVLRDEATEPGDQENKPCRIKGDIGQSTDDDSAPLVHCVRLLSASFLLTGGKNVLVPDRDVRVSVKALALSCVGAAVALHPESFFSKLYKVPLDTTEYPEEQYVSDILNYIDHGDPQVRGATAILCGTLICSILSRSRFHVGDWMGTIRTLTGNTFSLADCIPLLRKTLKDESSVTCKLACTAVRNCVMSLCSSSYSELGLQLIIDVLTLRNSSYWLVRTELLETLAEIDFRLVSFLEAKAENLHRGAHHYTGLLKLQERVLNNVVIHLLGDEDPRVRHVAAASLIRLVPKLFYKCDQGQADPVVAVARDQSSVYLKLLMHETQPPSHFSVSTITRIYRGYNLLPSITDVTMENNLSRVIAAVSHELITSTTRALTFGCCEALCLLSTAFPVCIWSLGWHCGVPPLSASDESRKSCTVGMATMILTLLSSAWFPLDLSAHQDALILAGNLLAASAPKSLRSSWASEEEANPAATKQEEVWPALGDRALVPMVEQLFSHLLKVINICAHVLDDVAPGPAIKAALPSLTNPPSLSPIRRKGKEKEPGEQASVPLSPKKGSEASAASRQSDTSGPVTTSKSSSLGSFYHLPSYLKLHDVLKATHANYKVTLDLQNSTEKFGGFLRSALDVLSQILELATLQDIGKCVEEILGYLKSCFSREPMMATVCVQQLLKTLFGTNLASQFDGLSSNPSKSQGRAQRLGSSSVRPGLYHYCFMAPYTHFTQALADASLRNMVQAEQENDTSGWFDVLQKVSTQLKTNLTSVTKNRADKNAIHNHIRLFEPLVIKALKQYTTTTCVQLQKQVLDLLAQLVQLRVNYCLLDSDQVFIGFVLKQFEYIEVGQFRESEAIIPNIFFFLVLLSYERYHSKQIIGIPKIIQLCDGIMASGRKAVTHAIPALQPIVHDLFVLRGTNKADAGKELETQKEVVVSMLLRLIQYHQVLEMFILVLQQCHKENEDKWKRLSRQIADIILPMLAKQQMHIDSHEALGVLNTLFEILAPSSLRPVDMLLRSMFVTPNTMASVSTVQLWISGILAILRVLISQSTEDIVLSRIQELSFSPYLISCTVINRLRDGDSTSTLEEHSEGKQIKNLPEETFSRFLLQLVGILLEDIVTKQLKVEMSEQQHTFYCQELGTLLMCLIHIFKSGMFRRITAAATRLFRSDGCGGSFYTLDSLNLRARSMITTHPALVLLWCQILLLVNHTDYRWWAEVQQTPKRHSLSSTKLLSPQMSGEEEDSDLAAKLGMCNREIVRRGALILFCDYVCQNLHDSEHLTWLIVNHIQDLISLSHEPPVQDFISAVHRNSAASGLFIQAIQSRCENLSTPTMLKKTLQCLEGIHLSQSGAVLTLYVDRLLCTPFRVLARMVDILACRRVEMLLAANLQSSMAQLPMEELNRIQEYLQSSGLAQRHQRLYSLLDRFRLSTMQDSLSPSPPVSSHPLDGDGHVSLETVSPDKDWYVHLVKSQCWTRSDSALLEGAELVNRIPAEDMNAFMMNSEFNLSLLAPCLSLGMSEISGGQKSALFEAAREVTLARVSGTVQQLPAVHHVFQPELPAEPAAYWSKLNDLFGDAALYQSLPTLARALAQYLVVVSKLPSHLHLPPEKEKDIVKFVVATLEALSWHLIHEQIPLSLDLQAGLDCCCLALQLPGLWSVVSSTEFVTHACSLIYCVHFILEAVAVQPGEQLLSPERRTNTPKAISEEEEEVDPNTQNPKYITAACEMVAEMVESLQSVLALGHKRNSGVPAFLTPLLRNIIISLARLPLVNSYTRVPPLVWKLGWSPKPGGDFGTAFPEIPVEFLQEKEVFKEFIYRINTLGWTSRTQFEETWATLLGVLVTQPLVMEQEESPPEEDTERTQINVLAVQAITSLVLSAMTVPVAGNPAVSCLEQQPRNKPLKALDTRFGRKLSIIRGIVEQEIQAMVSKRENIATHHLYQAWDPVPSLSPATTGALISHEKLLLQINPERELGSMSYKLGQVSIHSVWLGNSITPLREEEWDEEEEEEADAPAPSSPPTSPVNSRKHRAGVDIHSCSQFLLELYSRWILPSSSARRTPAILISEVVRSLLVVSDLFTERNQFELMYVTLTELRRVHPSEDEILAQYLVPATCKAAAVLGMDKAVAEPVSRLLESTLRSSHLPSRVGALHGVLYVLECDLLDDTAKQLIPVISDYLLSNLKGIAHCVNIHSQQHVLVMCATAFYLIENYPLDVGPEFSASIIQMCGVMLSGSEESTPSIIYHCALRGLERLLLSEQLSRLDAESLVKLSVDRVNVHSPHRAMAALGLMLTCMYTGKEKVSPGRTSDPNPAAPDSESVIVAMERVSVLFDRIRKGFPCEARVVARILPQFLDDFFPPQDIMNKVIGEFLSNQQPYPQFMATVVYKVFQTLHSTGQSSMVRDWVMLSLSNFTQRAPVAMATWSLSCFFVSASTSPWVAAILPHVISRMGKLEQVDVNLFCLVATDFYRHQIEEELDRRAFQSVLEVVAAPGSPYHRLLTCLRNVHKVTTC
* marks the source's active call; other numbers are inactive results; i = inactive; x = not tested or not shown; + = active, no number. No stated cut-off is given here; in the data, active means inhibition above about 50%; inactive means the rest.

SMILES	Pf apPOL block	mHTT-CaM PPI inh
O=C(C1CCCN(CCCc2ccccc2)C1)N1CCCC1 (configuration not stated)	-5	-4
O=C1OC(c2cccc([N+](=O)[O-])c2)=N/C1=C\c1cc(Br)cs1	0	92*
O=C(O)c1cc(N(Cc2ccccc2O)Cc2ccccc2O)ccc1O	2	x
COc1ccc(S(=O)(=O)Nc2cccc(NS(=O)(=O)c3ccc(OC)cc3)c2)cc1	2	0
Brc1ccc(-c2cc3n(c2)CCn2cccc2-3)cc1	-9	84*
O=C(NCc1ccccn1)c1cc2sccc2n1CC1CC1	-12	13
O=C1NN(c2ccccc2)C(=O)/C1=C/c1cc(Cl)c(O)c(Cl)c1	-4	17
O=S(=O)(/C=C/c1ccccc1)NCc1ccc2c(c1)OCO2	1	-7
O=C(NC1CCCC1)c1ccc2ncc3c(=O)n(-c4ccc(Cl)cc4)[nH]c3c2c1	5	86*
COc1ccc2c(c1)c(=O)c1ccccc1n2CC(=O)Nc1ccc(C(F)(F)F)cc1	0	17
COc1ccc(-n2c(C)cc(/C=C/[N+](=O)[O-])c2C)cc1Cl	-2	75*
CC1CCC(C(=O)NC(C(=O)NCc2ccccn2)C(C)C)CC1 (configuration not stated)	18	5
O=C(NCc1ccccc1Cl)C1CCN(C(=O)Nc2cccs2)CC1	-6	58*
COc1ccc(C2C(C#N)=C(N)N(c3ccccc3Cl)C3=C2C(=O)CCC3)cc1O (configuration not stated)	-6	6
CNC(=O)c1c(N=Cc2ccccc2O)sc2c1CCCC2	6	61*
Cn1c(=O)c(-c2ccc(C(=O)NCc3ccncc3)cc2)nc2ccccc21	-1	6
CC1CC(NC(=S)NC2CC3CC2C2C=CCC32)CC(C)(C)C1 (configuration not stated)	-1	x
Cc1cccc(-c2cc(NC(=O)c3ccc([N+](=O)[O-])cc3)n[nH]2)c1	1	5
Cc1ccccc1-n1nc2c(c1NC(=O)c1cccc([N+](=O)[O-])c1)CS(=O)(=O)C2	-3	-2
CCOC(=O)c1cnn(C(=O)c2cnn(-c3ccc([N+](=O)[O-])cc3)c2C(F)(F)F)c1N	6	x
O=C(NCc1ccccc1Cl)c1cnn2c(C(F)(F)F)cc(-c3cccs3)nc12	-16	-1
Cc1cccc(C2=N[C@@H](Cc3ccccc3)CO2)c1	-11	81*
O=C(CSc1nnc(-c2ccncc2)o1)Nc1ccccc1F	-5	-9
O=C(NC(c1cccs1)c1cc([N+](=O)[O-])c2cccnc2c1O)C1CCCCC1 (configuration not stated)	-6	47
Cc1cccc(C(=O)N2N=C(c3ccc(Cl)cc3)CC2(O)C(F)(F)F)c1 (configuration not stated)	-7	89*
SMILES	Pf apPOL block	mHTT-CaM PPI inh
CN1CC2c3ccccc3OC(c3ccc4c(c3)OCO4)C2([N+](=O)[O-])O1 (configuration not stated)	x	96*
Cc1ccc(-c2nnc(C)c(N3CCC(C)CC3)n2)cc1	0	82*
CCCCS(=O)(=O)N1CC=C(c2cn(C)c3ncccc23)CC1	-5	4
O=C1CCN(CCc2ccccc2)CCN1[C@H](COc1ccccc1)c1ccccc1	1	100*
Cc1ccc(-c2noc(CN3C(=O)COc4ccc(C)cc43)n2)cc1	-4	-22
O=C(c1cc(Cl)ccc1Cl)N1CCC(Cn2ccnc2)CC1	-1	-8
O=C(Nc1nnc(-c2ccsc2)o1)c1ccccc1F	-5	40
COc1ccccc1C(=O)N1CCN(c2cc(-c3cccnc3)[nH]n2)CC1	-7	-3
Cc1nc2c(C(=O)NCCc3ccccc3)c[nH]n2c(=O)c1Cc1ccc(Cl)cc1	-5	68*
O=C(NCCN1CCCC1)C1CN(S(=O)(=O)c2cccs2)CC12CCCCC2 (configuration not stated)	-1	11
COc1ccc(S(=O)(=O)NCCC2CCN(C(=O)c3ccccc3)CC2)cc1Cl	0	23
CCOC(=O)c1c(C)nsc1N	-4	x
Cc1ccc(S(=O)(=O)Nc2ccc(Cl)cc2)cc1[N+](=O)[O-]	-1	9
Cc1cc(Cl)ccc1OCC(O)CN1CCN(c2ccccc2)CC1 (configuration not stated)	-4	93*
CCc1cc(C2CCCN2C(=O)c2ccco2)on1 (configuration not stated)	1	-1
Nc1cc(C2CCN(C(=O)Nc3cc(F)ccc3F)CC2)no1	-10	-8
OCC1CCCN1Cc1ccccc1F (configuration not stated)	-3	-5
Fc1ccc(N2COc3cc4c(cc3C2)OCO4)cc1	-6	9
O=C(NCCc1ccccc1Cl)C(=O)NC1CC1	2	1
CSc1nsc2nc(=O)c(C=C3C=CC=N3)c(N)n12	-8	7
CCC(CC)NS(=O)(=O)c1cccc(C(=O)O)c1	2	-1
O=C(O)CCCN1C(=O)CCC1=O	-4	2
CC(C)(C)n1nc2c(c1NC(=O)c1ccc(Cl)cc1)CS(=O)(=O)C2	-1	-4
C=CCc1c(C)nc2nc(SCC(=O)Nc3ccc(C)c(C)c3)nn2c1C	-4	53*
